# aSyn 5UTR act = Activators working through SNCA 5'UTR binding (MLPCN); alpha-synuclein 5'UTR reporter, activators screen; 300,000 compounds, 7.1% hits; activity score, % (tested at 7.5 µM), hits read low; in the data active = activity score below about -60%
# Active calls of the source: *. Only a sample is shown.
SMILES,aSyn 5UTR act
N#Cc1ccc(-c2csc(NC(=O)C3CC3)n2)cc1,-64.0*
O=C(NCCCO)c1cc2c(cn1)[nH]c1ccccc12,-103.6*
COc1ccc2c(Cl)c(C(=O)NC3CCS(=O)(=O)C3)sc2c1 (stereo not given),-79.9*
S=C(N/N=C/c1ccc(Cl)cc1)N1CCOCC1,-68.6*
C=CS(=O)(=O)c1ccc(Oc2ccc(S(=O)(=O)C=C)cc2)cc1,-108.2*
COc1ccc(CNc2ccc(Br)cc2)cc1,-111.9*
C/C(=N/Nc1ccccc1[N+](=O)[O-])c1ccc(C)c([N+](=O)[O-])c1,-165.7*
CN1C(=O)C2(Oc3ccccc3C3CC(c4ccccc4)=NN32)c2ccccc21 (stereo not given),-163.7*
COc1ccc(CNc2nc3ccccc3n2C)c(OC)c1,-87.8*
COc1ccccc1NC(=O)Nc1ccc(C(=O)N2CCCCC2)cc1,-98.6*
O=C(/C=C/c1ccc(Cl)cc1)NCc1ccco1,-87.2*
Cc1cc2ccc3ccccc3c2cc1CN(C)C,-75.9*
N/C(=N\OC(=O)c1ccc([N+](=O)[O-])cc1Cl)c1ccccn1,68.9
CN1CCC(=NNc2ncnc3sc4c(c23)CCCC4)CC1,-82.4*
Cc1cc(-c2nc(-c3ccncc3)no2)ccc1[N+](=O)[O-],-165.5*
Cc1ccc2cc(/C=N/Nc3nc4ccccc4[nH]3)c(Cl)nc2c1,-110.9*
COc1ccc(C(=O)Nc2ccc(N3CCCCC3)cc2)cc1Br,-63.5*
O=C(N/N=C/c1c[nH]c2ccccc12)c1ccc2c(c1)OCCO2,-139.7*
Cc1ccc(-n2nc(C)c3c(C)c(CCC(=O)Nc4ccc(CN5CCCC5)cc4)c(C)nc32)cc1,103.6
CN(c1cccc(NC(=O)Nc2cccc(Cl)c2)c1)S(C)(=O)=O,-91.6*
N#C/C(=N\Nc1cccc2ccccc12)c1nnc2n1CCCCC2,-70.9*
O=C(Nc1nc2ccccc2[nH]1)c1ccc(Cl)cc1,65.9
Cc1cc(Nc2ccc(C)c(Cl)c2)nc(N2CCOCC2)n1,-69.9*
O=C(Nc1cccc(Br)c1)c1ccn[nH]1,-102.2*
N#CCC(=O)N/N=C\c1ccccc1OC/C=C/c1ccccc1,-165.6*
SMILES,aSyn 5UTR act
COc1ccccc1C(=O)NN=C1CCN(Cc2ccccc2)CC1,-72.9*
C/C(=N\NC(=O)c1ccc2c(c1)OCCO2)c1ccccc1,72.9
CCn1c(SCc2nc3ccccc3s2)nnc1-c1cccs1,-160.1*
COc1ccccc1C(=O)NNC(=S)NC(=O)c1sc2ccccc2c1Cl,-137.9*
CC(=O)Nc1cccc(N/C=C(\C=O)c2nc3ccccc3o2)c1,-102.4*
CC(=O)OCCc1c2ccccc2c(CCCN(C)C)c2ccccc12,103.3
O=C1CN(c2ccccc2)C(=S)N1C(=O)c1ccc(Br)cc1,-149.9*
COc1ccc(CCNc2nnc(Sc3nnnn3-c3ccccc3)s2)cc1OC,119.6
COc1ccc(NC(=O)Nc2ccc3oc(C)nc3c2)cc1,-163.5*
COc1ccc(CNC(=O)CSc2nnc(NC(=O)c3ccccc3F)s2)cc1,-68.6*
Cn1c(/C=C/c2ccc(Cl)cc2Cl)c([N+](=O)[O-])c(=O)n(C)c1=O,-203.6*
CC(=O)Nc1ccc(NC(=O)c2ccccc2S(=O)(=O)c2ccccc2[N+](=O)[O-])cc1,-81.4*
O=C(Nc1nccs1)c1c(O)c2c([nH]c1=O)CCCC2,-208.7*
O=C(c1nn2c(C(F)(F)F)cc(-c3ccco3)nc2c1Br)N1CCCc2ccccc21,92.9
CCN(CC)C(=N)/C(C#N)=N/Nc1ccccc1,-80.9*
CCCCN(CC)CCNC(=O)c1cc2c(-c3ccccc3F)nn(C)c2s1,-74.8*
Cc1nc2ccc(NC(=O)c3ccc(Cl)s3)cc2s1,-238.0*
O=C(Nc1ccc(C2SCCS2)cc1)c1ccccc1,-88.3*
CCC(=O)NCCc1nc2cc(NC(=O)c3ccc(F)cc3)ccc2n1C,-121.5*
COc1nc(C)ccc1-c1noc(-c2cccnc2)n1,-106.1*
O=C(NCC1CCCO1)c1c(O)c2c([nH]c1=O)CCCC2 (stereo not given),-112.4*
Cc1ccccc1-c1noc(-c2ccccc2F)n1,-258.6*
CC(=O)c1ccc(NC(=O)c2sc3nc(C)c(C)c(C)c3c2N)cc1,-232.9*
C/C(N)=C(/C#N)C(=O)CSc1ccc2c(c1)OCCO2,-125.3*
C/C(=N\NC(=O)c1ccccc1N)c1ccc(NC(=O)Cc2ccccc2)cc1,-67.8*
SMILES,aSyn 5UTR act
O=C1OC(c2ccccc2)/C(=C(/O)c2ccccc2)C1=O (stereo not given),-63.7*
CSc1ccc(/C=N/NC(=O)c2cccc(O)c2)cc1,-166.9*
COc1ccc(/C=N/Nc2ncccc2[N+](=O)[O-])c(OC)c1,-121.8*
COc1ccc(NC(=O)Nc2ncccc2C)cc1,-157.0*
O=[N+]([O-])c1ccc(-c2ccc(/C=N/c3c(-c4ccco4)nc4ccccn34)o2)cc1,-75.3*
Cc1cccc(-c2noc(-c3ccno3)n2)c1,-120.9*
CN1CCc2c(sc(/N=C/c3cc(Cl)ccc3O)c2C#N)C1,-156.6*
CC(C)c1ccc(NC(=S)N2CCCC2)cc1,-86.4*
COn1c(-c2ccccc2)nc2ccc(Cl)cc21,-137.6*
O=C(Nc1ccc(F)c(Cl)c1)c1ccc2c(=O)n3c(nc2c1)CCCCC3,-165.9*
COc1cc(-c2noc(-c3cccs3)n2)cc(OC)c1OC,-94.6*
O=C(O)C(=O)/C(=C\c1ccc(Cl)cc1)c1ccc2ccccc2n1,-225.8*
COc1ccc(NC(=O)C(=S)N2CCCC2)cc1,-63.2*
Cc1ccccc1OC(C)C(=O)Nc1ccc2c(c1)OCCO2 (stereo not given),-71.4*
CN(C)c1ccc(C(=O)OCC(=O)N2CCCCCC2)cc1,-64.8*
COc1ccc(OC)c(Nc2cc(-c3ccccc3)nc(N)n2)c1,67.8
Cc1nnc(NC(=O)c2ccc3ccccc3n2)s1,-151.9*
Cc1nn(-c2ccccc2)c(/N=C/c2ccc(O)cc2)c1-c1ccccc1,-133.6*
Cc1ccc(S(=O)(=O)n2nc(-c3ccco3)nc2SCc2ccccc2)cc1,-73.6*
CC(C)(C)c1ccc(S(=O)(=O)NCC(=O)Nc2ccc(-c3nc4ccccc4s3)cc2)cc1,-100.5*
Cc1cc(C(=O)Nc2nnc(C3CCCCC3)s2)cs1,-136.4*
CCN(C)c1ccc(/C=N\n2nnnc2N)cc1,-114.8*
Cc1ccc(CSc2ncnc3c2cnn3-c2ccc(C)cc2)cc1,-93.0*
COc1ccc(CSc2nnc(C)s2)cc1F,-127.4*
CCCCn1cnc2sc(-c3ccccc3)cc2c1=O,-212.7*
SMILES,aSyn 5UTR act
Cc1nn2c(nc(N3CCCCC3)c3ccccc32)c1C=O,55.3
c1ccc(Sc2cnc3ccccc3n2)cc1,-168.6*
O=C(NC1CCCC1)c1cc(-c2cccs2)on1,-342.7*
CC(C)Nc1ccc(Nc2ccnc3cc4ccccc4cc23)cc1,98.7
Cc1cc(C)c2nc(N3CCCC(C(=O)NC4CCCC4)C3)sc2c1 (stereo not given),-90.3*
CC1(C(=O)OCC(=O)Nc2ccccc2)CC1(Cl)Cl (stereo not given),-68.6*
COC(=O)C1(Cc2cc(-c3ccccc3)no2)CCN(C(=O)OC(C)(C)C)CC1,-82.2*
Cn1ncc(Cl)c1C(=O)Nc1nc2ccc(Cl)cc2s1,-198.3*
CCc1cccc2c(C(=O)COC(=O)c3ccccc3)c[nH]c12,-186.1*
O=c1c2[nH]c3ccccc3c2nc2n1CCCS2,-75.3*
Cc1ccc(C)c(-c2csc(Nc3ncccn3)n2)c1,-66.3*
CCC(C)Nc1nc(-c2ccccn2)nc2ccccc12 (stereo not given),68.6
COc1ccc(-n2cc3ccc([N+](=O)[O-])cc3n2)cc1,-90.5*
CCOC(=O)c1ccc(NC(=O)CSc2nc(SC)ns2)cc1,-107.1*
CCOc1ccc(NC(=O)Nc2nnc(CC)s2)cc1,-104.9*
COc1ccc2[nH]c(C(=O)NCCc3ccccc3)cc2c1,-92.0*

# Screening data as filed in PubChem.
